ChEMBL document CHEMBL3988442, “University of Dundee, Small-Polar-MMV Screening Library” (2021)
For some assays here: Results with a measured potency or affinity are listed apart.

Columns and labels:
Design in all cases: scale not given: direction of the effect not stated beside the values
[1] = biological target: Protein translocase subunit SecA (Escherichia coli (strain K12)) (UniProt P10408); experiment: Assay to Identify E. coli SecA ATPase Inhibitors; assay type: functional; settings: 30 µM
[2] = biological target: T1, Ubiquitin-activating enzyme e1, putative (Leishmania donovani (strain BPK282A1)) (UniProt E9BSI1); experiment: Leishmania donovani Ubiquitin Activating Enzyme (LdE1); assay type: functional; settings: 30 µM
T1 sequence (whole entry): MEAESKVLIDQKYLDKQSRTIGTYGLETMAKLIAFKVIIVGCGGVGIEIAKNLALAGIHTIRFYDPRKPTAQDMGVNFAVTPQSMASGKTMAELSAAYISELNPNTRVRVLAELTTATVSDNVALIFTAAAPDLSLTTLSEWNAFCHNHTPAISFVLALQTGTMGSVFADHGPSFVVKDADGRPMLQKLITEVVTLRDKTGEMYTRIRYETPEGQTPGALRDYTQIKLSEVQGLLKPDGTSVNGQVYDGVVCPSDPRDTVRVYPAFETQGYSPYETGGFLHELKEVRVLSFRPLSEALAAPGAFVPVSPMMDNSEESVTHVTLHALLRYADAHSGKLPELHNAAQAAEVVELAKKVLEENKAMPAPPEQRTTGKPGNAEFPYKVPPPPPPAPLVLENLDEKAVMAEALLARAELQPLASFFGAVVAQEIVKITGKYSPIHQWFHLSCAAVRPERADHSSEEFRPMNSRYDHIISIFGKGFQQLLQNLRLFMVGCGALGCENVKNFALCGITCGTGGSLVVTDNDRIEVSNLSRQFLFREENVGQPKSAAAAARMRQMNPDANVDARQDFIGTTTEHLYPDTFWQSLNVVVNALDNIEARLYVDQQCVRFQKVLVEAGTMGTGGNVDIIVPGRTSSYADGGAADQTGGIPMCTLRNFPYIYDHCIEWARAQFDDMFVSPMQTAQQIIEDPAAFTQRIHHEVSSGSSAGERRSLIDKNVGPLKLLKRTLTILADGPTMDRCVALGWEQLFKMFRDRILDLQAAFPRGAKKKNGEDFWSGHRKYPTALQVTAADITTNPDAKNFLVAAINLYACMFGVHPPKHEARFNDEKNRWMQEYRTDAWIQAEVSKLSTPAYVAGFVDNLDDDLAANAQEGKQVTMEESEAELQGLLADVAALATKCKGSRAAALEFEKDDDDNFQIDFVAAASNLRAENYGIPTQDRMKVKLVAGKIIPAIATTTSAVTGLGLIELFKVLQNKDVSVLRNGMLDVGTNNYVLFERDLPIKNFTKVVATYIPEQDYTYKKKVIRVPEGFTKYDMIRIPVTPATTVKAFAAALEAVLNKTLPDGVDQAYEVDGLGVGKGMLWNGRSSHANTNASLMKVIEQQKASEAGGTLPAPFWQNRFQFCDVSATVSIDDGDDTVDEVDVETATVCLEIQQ

[3] = biological target: AMP-activated protein kinase, AMPK (Homo sapiens) (UniProt P54646+O43741+P54619+Q9UGJ0+Q9Y478+Q13131+Q9UGI9); experiment: AMP-dependent Kinase enzyme assay. An in vitro enzyme assay that detects ADP turnover that is directly proportional to AMPK activity. This uses naive AMPK that is activated during the assay with MK-8722; assay type: functional; settings: 30 µM
[4] = biological target: Sialic acid-binding Ig-like lectin 9 (Homo sapiens) (UniProt Q9Y336); experiment: Hs-Siglec9 ALPHAscreen SOP 20170721; settings: 10 µM
[5] = tested on: Trypanosoma cruzi; experiment: Trypanosoma cruzi phosphomannomutase and mannose-1-phosphate guanylyltransferase assay; assay type: functional; settings: 10 µM
[6] = biological target: T2, Arginase-2, mitochondrial (Homo sapiens) (UniProt P78540); experiment: in vitro enzyme assay to detect the production of urea directly proportional to the activity of Arginase II; assay type: functional; settings: 33.3 µM; also: in the data most compounds retested in dose-response had high values
T2 sequence (whole entry): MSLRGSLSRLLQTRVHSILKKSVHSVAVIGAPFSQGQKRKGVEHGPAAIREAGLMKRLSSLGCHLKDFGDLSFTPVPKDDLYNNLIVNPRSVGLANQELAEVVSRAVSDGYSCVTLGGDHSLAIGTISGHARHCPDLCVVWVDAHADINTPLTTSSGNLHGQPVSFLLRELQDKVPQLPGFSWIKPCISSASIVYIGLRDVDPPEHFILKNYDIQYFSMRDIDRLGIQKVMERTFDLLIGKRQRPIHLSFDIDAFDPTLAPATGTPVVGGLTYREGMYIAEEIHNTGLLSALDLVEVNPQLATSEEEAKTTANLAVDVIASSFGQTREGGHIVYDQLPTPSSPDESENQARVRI

[7] = biological target: T3, Proteasome subunit beta (Trypanosoma cruzi) (UniProt O96673); experiment: Trypanosoma cruzi proteasome chymotrypsin-like activity (TcProtChymo) assay.; also: in the data most compounds retested in dose-response had high values; assay type: functional; settings: 9.37 µM
T3 sequence (whole entry): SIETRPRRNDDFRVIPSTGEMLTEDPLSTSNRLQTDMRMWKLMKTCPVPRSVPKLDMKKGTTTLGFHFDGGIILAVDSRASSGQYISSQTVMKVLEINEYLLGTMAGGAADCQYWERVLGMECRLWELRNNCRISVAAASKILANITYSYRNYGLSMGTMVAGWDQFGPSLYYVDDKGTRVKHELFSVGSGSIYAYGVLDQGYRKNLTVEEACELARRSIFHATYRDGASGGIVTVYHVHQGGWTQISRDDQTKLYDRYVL

[8] = organism: Homo sapiens; experiment: To identify inhibition of the IFN signalling (Jak-Stat) pathway via expression of an eGFP reporter gene under the control of an IFN-stimulated response element (ISRE) containing MxA promoter.; assay type: functional; settings: 30 µM
[9] = biological target: T4, Tyrosyl-tRNA synthetase, putative (Trypanosoma cruzi (strain CL Brener)) (UniProt Q4DSP6); experiment: Trypanosoma cruzi tyrosyl tRNA synthetase (TcYRS) _High Tyrosine SOP; assay type: functional; settings: 30 µM; also: in the data most compounds retested in dose-response had high values
T4 sequence (whole entry): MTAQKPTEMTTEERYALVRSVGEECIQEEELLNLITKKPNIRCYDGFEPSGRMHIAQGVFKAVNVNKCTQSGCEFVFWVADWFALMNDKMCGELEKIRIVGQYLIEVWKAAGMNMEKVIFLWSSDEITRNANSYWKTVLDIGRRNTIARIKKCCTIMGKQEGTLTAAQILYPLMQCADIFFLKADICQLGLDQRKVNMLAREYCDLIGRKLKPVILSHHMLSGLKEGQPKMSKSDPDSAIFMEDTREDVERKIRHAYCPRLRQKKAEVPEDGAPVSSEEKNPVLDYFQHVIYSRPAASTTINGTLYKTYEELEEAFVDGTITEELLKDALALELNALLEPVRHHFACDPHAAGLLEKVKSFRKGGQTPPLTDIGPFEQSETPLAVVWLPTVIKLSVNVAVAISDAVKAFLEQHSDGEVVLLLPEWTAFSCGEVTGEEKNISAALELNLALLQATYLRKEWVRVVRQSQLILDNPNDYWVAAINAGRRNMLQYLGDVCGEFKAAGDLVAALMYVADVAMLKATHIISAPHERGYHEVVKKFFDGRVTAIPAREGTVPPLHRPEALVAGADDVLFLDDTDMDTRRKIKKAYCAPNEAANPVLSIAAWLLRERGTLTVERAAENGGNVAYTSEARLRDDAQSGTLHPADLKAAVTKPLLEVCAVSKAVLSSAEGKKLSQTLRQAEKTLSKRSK

[10] = biological target: T4, Tyrosyl-tRNA synthetase, putative (Trypanosoma cruzi (strain CL Brener)); experiment: Trypanosoma cruzi tyrosyl tRNA synthetase (TcYRS) SOP; assay type: functional; settings: 30 µM
[11] = biological target: Chromo domain-containing protein 1 (Saccharomyces cerevisiae (strain ATCC 204508 / S288c) (Baker's yeast)) (UniProt P32657); experiment: ScCHD-1 Enzyme Inhibition Assay; assay type: functional; settings: 30 µM; also: in the data most compounds retested in dose-response had high values
Sequence of Chromo domain-containing protein 1 (Saccharomyces cerevisiae (strain ATCC 204508 / S288c) (Baker's yeast)) (P32657 whole entry, the tested form may be a part): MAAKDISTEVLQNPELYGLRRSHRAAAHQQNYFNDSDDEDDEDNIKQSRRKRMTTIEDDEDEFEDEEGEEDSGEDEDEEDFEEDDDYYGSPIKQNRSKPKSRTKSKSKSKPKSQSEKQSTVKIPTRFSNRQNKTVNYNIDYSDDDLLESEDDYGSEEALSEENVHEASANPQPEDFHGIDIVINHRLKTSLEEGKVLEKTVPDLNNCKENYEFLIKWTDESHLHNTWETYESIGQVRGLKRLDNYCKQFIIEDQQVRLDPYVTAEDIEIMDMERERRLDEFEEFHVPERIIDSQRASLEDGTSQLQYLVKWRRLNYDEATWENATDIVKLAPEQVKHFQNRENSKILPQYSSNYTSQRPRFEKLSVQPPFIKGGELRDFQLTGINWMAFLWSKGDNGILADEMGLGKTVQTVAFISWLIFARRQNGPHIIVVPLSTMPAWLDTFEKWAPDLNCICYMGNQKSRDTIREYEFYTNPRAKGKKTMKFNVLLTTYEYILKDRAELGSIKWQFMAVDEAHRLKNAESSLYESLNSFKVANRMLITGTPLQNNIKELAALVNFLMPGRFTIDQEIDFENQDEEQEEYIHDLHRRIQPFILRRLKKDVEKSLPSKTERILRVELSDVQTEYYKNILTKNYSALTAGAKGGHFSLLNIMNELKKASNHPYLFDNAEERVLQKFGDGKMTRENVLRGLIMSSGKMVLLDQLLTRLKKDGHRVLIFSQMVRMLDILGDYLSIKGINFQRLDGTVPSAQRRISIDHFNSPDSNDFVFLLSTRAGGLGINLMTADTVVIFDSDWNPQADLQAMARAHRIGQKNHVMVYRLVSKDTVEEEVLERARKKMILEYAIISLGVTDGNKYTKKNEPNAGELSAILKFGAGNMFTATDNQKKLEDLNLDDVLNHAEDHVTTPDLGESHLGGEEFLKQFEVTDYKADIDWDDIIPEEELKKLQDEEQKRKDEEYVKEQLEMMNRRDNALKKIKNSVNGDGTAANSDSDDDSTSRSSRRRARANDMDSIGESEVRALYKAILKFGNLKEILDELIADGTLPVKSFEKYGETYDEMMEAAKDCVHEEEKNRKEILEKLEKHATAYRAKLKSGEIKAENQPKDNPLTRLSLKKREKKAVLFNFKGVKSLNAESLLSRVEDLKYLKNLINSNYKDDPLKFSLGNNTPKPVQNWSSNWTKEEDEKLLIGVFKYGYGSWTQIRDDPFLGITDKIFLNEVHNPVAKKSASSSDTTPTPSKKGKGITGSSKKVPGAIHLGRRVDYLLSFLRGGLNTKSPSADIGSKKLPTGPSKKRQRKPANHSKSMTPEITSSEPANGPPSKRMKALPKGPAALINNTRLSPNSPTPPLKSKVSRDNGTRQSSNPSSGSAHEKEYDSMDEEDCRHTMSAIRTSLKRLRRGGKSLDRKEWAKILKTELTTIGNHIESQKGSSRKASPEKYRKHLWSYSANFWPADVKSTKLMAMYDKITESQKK

Sequence of Sialic acid-binding Ig-like lectin 9 (Homo sapiens) (Q9Y336 whole entry): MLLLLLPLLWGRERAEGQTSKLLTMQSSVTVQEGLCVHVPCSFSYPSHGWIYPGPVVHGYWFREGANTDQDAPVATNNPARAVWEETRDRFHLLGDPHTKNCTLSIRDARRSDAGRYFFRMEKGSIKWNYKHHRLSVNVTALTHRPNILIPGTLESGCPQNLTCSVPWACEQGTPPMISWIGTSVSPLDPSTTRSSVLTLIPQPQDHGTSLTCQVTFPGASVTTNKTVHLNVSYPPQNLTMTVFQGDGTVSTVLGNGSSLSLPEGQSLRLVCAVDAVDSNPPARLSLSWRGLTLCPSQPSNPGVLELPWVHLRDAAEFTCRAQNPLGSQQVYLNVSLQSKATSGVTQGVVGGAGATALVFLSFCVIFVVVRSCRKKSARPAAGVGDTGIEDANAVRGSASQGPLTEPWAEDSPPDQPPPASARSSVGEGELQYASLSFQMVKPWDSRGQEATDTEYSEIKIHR
Sequence of Protein translocase subunit SecA (Escherichia coli (strain K12)) (P10408 whole entry): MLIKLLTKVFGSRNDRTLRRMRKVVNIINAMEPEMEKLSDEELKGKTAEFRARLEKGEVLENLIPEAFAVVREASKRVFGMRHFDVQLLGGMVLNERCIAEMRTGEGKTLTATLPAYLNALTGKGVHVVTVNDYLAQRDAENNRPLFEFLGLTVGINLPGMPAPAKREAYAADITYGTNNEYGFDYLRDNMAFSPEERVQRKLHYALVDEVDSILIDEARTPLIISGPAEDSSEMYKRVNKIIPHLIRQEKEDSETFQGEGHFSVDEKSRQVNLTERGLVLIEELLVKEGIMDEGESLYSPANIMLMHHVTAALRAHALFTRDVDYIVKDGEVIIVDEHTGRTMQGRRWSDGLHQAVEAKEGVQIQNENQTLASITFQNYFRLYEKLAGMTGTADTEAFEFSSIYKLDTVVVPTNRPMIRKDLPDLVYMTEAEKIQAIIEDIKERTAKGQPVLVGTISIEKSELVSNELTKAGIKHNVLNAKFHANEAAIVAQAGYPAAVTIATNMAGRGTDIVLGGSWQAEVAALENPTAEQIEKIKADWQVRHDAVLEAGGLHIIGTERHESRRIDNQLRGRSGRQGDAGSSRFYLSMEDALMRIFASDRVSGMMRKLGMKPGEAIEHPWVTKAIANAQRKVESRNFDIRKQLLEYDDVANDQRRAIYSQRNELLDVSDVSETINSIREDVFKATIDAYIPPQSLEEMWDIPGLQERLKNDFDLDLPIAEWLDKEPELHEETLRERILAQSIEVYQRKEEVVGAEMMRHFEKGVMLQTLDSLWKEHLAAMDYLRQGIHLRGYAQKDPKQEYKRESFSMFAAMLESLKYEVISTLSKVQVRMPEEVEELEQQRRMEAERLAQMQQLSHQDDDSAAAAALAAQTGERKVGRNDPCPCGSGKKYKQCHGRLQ

CCNC(=O)CCc1c(C)nc2cc(O)nn2c1C was tested, and the Percent Effect [1] was -0.575%, the Percent Effect [2] was 15.6% and the Percent Effect [3] was -428%. It also gave a Percent Effect [4] of 4.55%, a Percent Effect [5] of 5.43% and a Percent Effect [6] of 4.63%. It also gave a Percent Effect [7] of 16.9%, a Percent Effect [8] of 23.5% and a Percent Effect [9] of 2.91%. The Percent Effect [10] was 12.2% and the Percent Effect [11] was -8.86%.
Cn1c(C2CC2)nc2c1CCN(CC(=O)Nc1nncs1)C2 gave a Percent Effect [1] of -2.25%, a Percent Effect [2] of -2.6% and a Percent Effect [3] of 0.616%. For the same compound, the Percent Effect [4] was 7.43%, the Percent Effect [5] was -2.06% and the Percent Effect [6] was -11.4%. The Percent Effect [7] was 3.72%, the Percent Effect [8] was -9.48% and the Percent Effect [9] was 4.85%. For the same compound, the Percent Effect [10] was 7.32% and the Percent Effect [11] was -5.21%.
CCNc1cc2c(nn1)CCN(C(=O)Cc1c(C)noc1C)C2 was tested, and the Percent Effect [1] was -9.15%, the Percent Effect [2] was 7.89% and the Percent Effect [3] was 9.72%. For the same compound, the Percent Effect [4] was 1.08%, the Percent Effect [5] was -5.51% and the Percent Effect [6] was 0.719%. The Percent Effect [7] was 3.47%, the Percent Effect [8] was 6.32% and the Percent Effect [9] was 0.493%. The Percent Effect [10] was 1.24% and the Percent Effect [11] was 3.07%.
For O=C1c2cnc(N3CCOCC3)nc2CN1c1ccc2c(c1)OCO2, the Percent Effect [1] was -4.88%, the Percent Effect [2] was 7.79% and the Percent Effect [3] was 1.53%. The Percent Effect [4] was 6.09%, the Percent Effect [5] was 2.26% and the Percent Effect [6] was -5.52%. It also gave a Percent Effect [7] of 14.5%, a Percent Effect [8] of -11.1% and a Percent Effect [9] of 9.68%. It also gave a Percent Effect [10] of 21% and a Percent Effect [11] of 0.201%.
With Cc1ccccc1CN1CCCN(C2CCOC2=O)CC1 (stereo not given) the Percent Effect [1] was -1.89%, the Percent Effect [2] was -18.9% and the Percent Effect [3] was -9.35%. It also gave a Percent Effect [4] of 10.9%, a Percent Effect [5] of -3.3% and a Percent Effect [6] of 1.2%. The Percent Effect [7] was 10.4%, the Percent Effect [8] was 0.38% and the Percent Effect [9] was 2.46%. The Percent Effect [10] was 3.7% and the Percent Effect [11] was 1.51%.
COCC1CN(C(=O)COc2ccccc2)Cc2cn(C)nc21 (stereo not given) showed a Percent Effect [1] of 1.54%, a Percent Effect [2] of -2.6% and a Percent Effect [3] of 1.75%. It also gave a Percent Effect [4] of 4.23%, a Percent Effect [5] of -2.27% and a Percent Effect [6] of -8.39%. It also gave a Percent Effect [7] of 1.39%, a Percent Effect [8] of 9.62% and a Percent Effect [9] of -5.29%. For the same compound, the Percent Effect [10] was -1.28% and the Percent Effect [11] was -6.88%.
With Cn1cc(-c2csc(N3CCOCC3)n2)cn1 the Percent Effect [1] was -3.35%, the Percent Effect [2] was 1.39% and the Percent Effect [3] was -45.6%. For the same compound, the Percent Effect [4] was -2.23%, the Percent Effect [5] was 1.26% and the Percent Effect [6] was 2.21%. For the same compound, the Percent Effect [7] was 0.702%, the Percent Effect [8] was 1.08% and the Percent Effect [9] was 15.8%. It also gave a Percent Effect [10] of 28.2% and a Percent Effect [11] of -0.624%.
Cn1ccnc1CN1CCCC(Cc2ccccn2)C1 (stereo not given) showed a Percent Effect [1] of -7.44%, a Percent Effect [2] of 20.3% and a Percent Effect [3] of -4.84%. It also gave a Percent Effect [4] of 1.21%, a Percent Effect [5] of 4.94% and a Percent Effect [6] of -2.55%. It also gave a Percent Effect [7] of 13.6%, a Percent Effect [8] of 1.89% and a Percent Effect [9] of 4.3%. It also gave a Percent Effect [10] of 16.9% and a Percent Effect [11] of -20.2%.
Work on O=C(c1cc(COc2ccc3c(c2)OCO3)[nH]n1)N1CCOCC1 yielded a Percent Effect [1] of -8.28%, a Percent Effect [2] of -2.74% and a Percent Effect [3] of 9.08%. It also gave a Percent Effect [4] of -1.9%, a Percent Effect [5] of -4.37% and a Percent Effect [6] of 0.798%. For the same compound, the Percent Effect [7] was 7.45%, the Percent Effect [8] was 6.61% and the Percent Effect [9] was -3.12%. It also gave a Percent Effect [10] of -3.7% and a Percent Effect [11] of -5.41%.
Work on C[C@H]1C[C@@H]2CCN(C(=O)c3ccncn3)C[C@H]2O1 yielded a Percent Effect [1] of -5.91%, a Percent Effect [2] of 0% and a Percent Effect [3] of -1.04%. For the same compound, the Percent Effect [4] was -0.649%, the Percent Effect [5] was 1.56% and the Percent Effect [6] was 2.08%. For the same compound, the Percent Effect [7] was 1.27%, the Percent Effect [8] was -2.6% and the Percent Effect [9] was 5.94%. It also gave a Percent Effect [10] of 8.54% and a Percent Effect [11] of -3.12%.
